In the supplement of paper PMC6089552:
Out of some 3,200 compounds screened, about 300 (9.4%) showed activity. This is one part of a sample in which actives are shown more often than they occur.

System: A673/TR/shEF
Assay: cell viability (LOESS-normalised, relative to median of negative controls) (log2 ratio); higher = more viable cells (less compound effect), active = hit call of the paper (over 3 MAD below the median)
Conditions: treatment time: 72 h
Method in brief: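 Viability of A673/TR/shEF Ewing sarcoma cells was determined by CellTiter-Glo luminescence. The cells, at 1,500 per well in 384-well plates, were grown with or without doxycycline from 24 h before compound addition to switch on EWS-FLI1 shRNA knockdown, then exposed for three days to library compounds at two or more concentrations or to DMSO controls. Signals were LOESS-corrected plate by plate, normalised to the negative-control median and log2-transformed.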

[1] = 0.25 µM, library screen: screen1, EWS-FLI1 expression: high (no doxycycline)
[2] = 0.25 µM, library screen: screen1, EWS-FLI1 expression: low (doxycycline-induced shRNA knockdown)
[3] = 2.5 µM, library screen: screen1, EWS-FLI1 expression: high (no doxycycline)
[4] = 2.5 µM, library screen: screen1, EWS-FLI1 expression: low (doxycycline-induced shRNA knockdown)
[5] = 0.103 µM, library screen: screen3, EWS-FLI1 expression: high (no doxycycline)
[6] = 0.103 µM, library screen: screen3, EWS-FLI1 expression: low (doxycycline-induced shRNA knockdown)
[7] = 0.308 µM, library screen: screen3, EWS-FLI1 expression: high (no doxycycline)
[8] = 0.308 µM, library screen: screen3, EWS-FLI1 expression: low (doxycycline-induced shRNA knockdown)
[9] = 0.926 µM, library screen: screen3, EWS-FLI1 expression: high (no doxycycline)
[10] = 0.926 µM, library screen: screen3, EWS-FLI1 expression: low (doxycycline-induced shRNA knockdown)
[11] = 2.8 µM, library screen: screen3, EWS-FLI1 expression: high (no doxycycline)
[12] = 2.8 µM, library screen: screen3, EWS-FLI1 expression: low (doxycycline-induced shRNA knockdown)
[13] = 8.3 µM, library screen: screen3, EWS-FLI1 expression: high (no doxycycline)
[14] = 8.3 µM, library screen: screen3, EWS-FLI1 expression: low (doxycycline-induced shRNA knockdown)
[15] = 25 µM, library screen: screen3, EWS-FLI1 expression: high (no doxycycline)
[16] = 25 µM, library screen: screen3, EWS-FLI1 expression: low (doxycycline-induced shRNA knockdown)
[17] = 0.25 µM, library screen: screen2, EWS-FLI1 expression: high (no doxycycline)
[18] = 0.25 µM, library screen: screen2, EWS-FLI1 expression: low (doxycycline-induced shRNA knockdown)
[19] = 2.5 µM, library screen: screen2, EWS-FLI1 expression: high (no doxycycline)
[20] = 2.5 µM, library screen: screen2, EWS-FLI1 expression: low (doxycycline-induced shRNA knockdown)

Measured: cell viability (log2)

CCN(CC)S(=O)(=O)c1ccc(C(=O)N(CCC(=O)OC)c2ccccn2)cc1
inactive: [1] 0.0834 | [2] 0.147 | [3] 0.162 | [4] 0.127

Cn1c(CNc2ccc(C(=N)N)cc2)nc2cc(C(=O)N(CCC(=O)O)c3ccccn3)ccc21
inactive: [5] 0.00826 | [6] 0.00201 | [7] 0.0563 | [8] 0.0276 | [9] 0.0456 | [10] 0.123 | [11] -0.0294 | [12] 0.0652 | [13] 0.0628 | [14] 0.0736 | [15] 0.0838 | [16] 0.0437

CCCCCCOC(=O)/N=C(/N)c1ccc(NCc2nc3cc(C(=O)N(CCC(=O)OCC)c4ccccn4)ccc3n2C)cc1
active: [15] -0.441
inactive: [5] -0.0699 | [6] -0.0234 | [7] -0.0119 | [8] -0.019 | [9] 0.046 | [10] -0.0404 | [11] -0.0778 | [12] 0.0123 | [13] -0.0381 | [14] 0.0285 | [16] 0.0312

NCCCCCN
inactive: [1] 0.0699 | [2] 0.0406 | [3] 0.114 | [4] 0.103

Cc1coc2ccccc2c1=O
inactive: [1] 0.143 | [2] 0.1 | [3] 0.138 | [4] 0.165

CC1=CC(=O)CC(C)(C)[C@@]1(O)/C=C/C(C)=C\C(=O)O
inactive: [1] 0.103 | [2] 0.084 | [3] 0.143 | [4] 0.165

CC(=O)O[C@@H]1CC2C(C)(C)CCC(=O)[C@]2(C)C2CC[C@@]3(C)[C@H](c4ccoc4)OC(=O)C4OC43[C@@]21C (stereo partly drawn)
inactive: [1] 0.0305 | [2] 0.0828 | [3] 0.127 | [4] 0.0866

O=C(NC(C(=O)N1CCCCC1)=C1CCCCC1)c1ccccc1
inactive: [1] 0.107 | [2] 0.0798 | [3] 0.0724 | [4] 0.127

COC(=O)C1=C(C)N=c2s/c(=C/c3ccc(OC)cc3OC)c(=O)n2C1c1cccs1 (stereo not drawn)
inactive: [1] 0.0522 | [2] 0.13 | [3] 0.0666 | [4] 0.065

CCCCCCCCc1ccc(CCC(N)(CO)CO)cc1
inactive: [5] 0.0814 | [6] 0.0528 | [7] 0.0332 | [8] -0.0148 | [9] 0.0328 | [10] 0.0341 | [11] 0.00825 | [12] 0.0473 | [13] -0.0193 | [14] 0.0563
active: [15] -0.341 | [16] -0.161

CCCCCCCCCCCC1=C(O)C(=O)C=C(O)C1=O
inactive: [1] 0.161 | [2] 0.0381 | [3] 0.097 | [4] 0.0519

CC(=O)O[C@H]1C[C@@H](OC(C)=O)C(C)(C)C2CC(=O)[C@]3(C)C(CC[C@@]4(C)[C@H](c5ccoc5)OC(=O)[C@H]5O[C@]543)[C@]21C (stereo partly drawn)
inactive: [1] 0.116 | [2] 0.174 | [3] 0.177 | [4] 0.123

CCCCCCCCCCC[C@@H](C[C@@H]1OC(=O)[C@H]1CCCCCC)OC(=O)[C@H](CC(C)C)NC=O
active: [3] -0.116
inactive: [5] 0.0583 | [6] 0.00452 | [1] -0.0226 | [2] 0.0354 | [7] 0.0475 | [8] 0.11 | [9] -0.01 | [10] 0.0194 | [4] 0.178 | [11] -0.0124 | [12] 0.136 | [13] -0.103 | [14] -0.0203 | [15] -0.119 | [16] -0.0365

COC(=O)C[C@H]1C(C)(C)C2(Cl)O[C@@]34CC2C(=O)[C@]1(C)C3CC[C@]1(C)C4=CC(=O)O[C@H]1c1ccoc1 (stereo partly drawn)
inactive: [1] 0.0526 | [2] 0.0775 | [3] 0.126 | [4] 0.163

C=C1C(=O)O[C@@H]2C[C@@]3(C)CCC[C@H](C)C3=C[C@H]12
inactive: 0.025 µM, library screen: screen2, EWS-FLI1 expression: high (no doxycycline) 0.148 | 0.025 µM, library screen: screen2, EWS-FLI1 expression: low (doxycycline-induced shRNA knockdown) 0.0581 | [1] 0.0724 | [2] -0.00207 | [17] 0.177 | [18] 0.0288 | [3] 0.152 | [4] 0.0584 | [19] 0.0901 | [20] 0.000642 | 25 µM, library screen: screen2, EWS-FLI1 expression: high (no doxycycline) -0.0554 | 25 µM, library screen: screen2, EWS-FLI1 expression: low (doxycycline-induced shRNA knockdown) -0.102

CN(C)CCCN1c2ccccc2Sc2ccc(Cl)cc21
inactive: [5] 0.0728 | [6] 0.128 | [1] 0.1 | [2] 0.155 | [17] 0.141 | [18] 0.1 | [7] 0.122 | [8] 0.0127 | [9] 0.0627 | [10] 0.015 | [3] 0.206 | [4] 0.191 | [19] 0.129 | [20] 0.0664 | [11] -0.0176 | [12] 0.0383 | [13] 0.101 | [14] 0.0471 | [15] -0.0174 | [16] 0.0242

CN(C)CCCN1c2ccccc2Sc2ccc(C(F)(F)F)cc21
inactive: [1] 0.067 | [2] 0.0785 | [17] 0.0818 | [18] 0.0662 | [3] 0.0754 | [4] 0.158 | [19] 0.181 | [20] 0.0843

CN(C)CCCN1c2ccccc2Sc2ccccc21
active: [19] -1.62 | [20] -0.801
inactive: [1] 0.0889 | [2] 0.0795 | [17] 0.0137 | [18] -0.394 | [3] 0.107 | [4] 0.224

CC(=O)Oc1cc(-c2coc3cc(OC(C)=O)c(OC(C)=O)c(OC(C)=O)c3c2=O)cc(OC(C)=O)c1OC(C)=O
inactive: [1] 0.0397 | [2] -0.0292 | [3] 0.0912 | [4] -0.0545

CC1(C)C=Cc2c(c3c(c4c(=O)c(-c5ccc(O)cc5)coc24)OC(C)(C)CC3)O1
inactive: [1] 0.057 | [2] 0.068 | [3] 0.105 | [4] 0.116
